# Calls of active or inactive are those of the source.
# Legend:
# Albumin (Bos taurus) = Albumin (Bos taurus) (UniProt P02769); test: bovine serum albumin binders on microarray, profiling panel, artefact control for SMM control protein annotation, biochemical, small-molecule microarray, Alexa647 label, 635/667 nm fluorescence (AID 1118); conditions: BSA-A647 binding, fluorescence 635 nm, higher = more signal;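 further: score merges 667 nm emission intensity and signal-to-noise per printed compound spot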
# Sequence of Albumin (Bos taurus) (P02769 whole entry, looked up): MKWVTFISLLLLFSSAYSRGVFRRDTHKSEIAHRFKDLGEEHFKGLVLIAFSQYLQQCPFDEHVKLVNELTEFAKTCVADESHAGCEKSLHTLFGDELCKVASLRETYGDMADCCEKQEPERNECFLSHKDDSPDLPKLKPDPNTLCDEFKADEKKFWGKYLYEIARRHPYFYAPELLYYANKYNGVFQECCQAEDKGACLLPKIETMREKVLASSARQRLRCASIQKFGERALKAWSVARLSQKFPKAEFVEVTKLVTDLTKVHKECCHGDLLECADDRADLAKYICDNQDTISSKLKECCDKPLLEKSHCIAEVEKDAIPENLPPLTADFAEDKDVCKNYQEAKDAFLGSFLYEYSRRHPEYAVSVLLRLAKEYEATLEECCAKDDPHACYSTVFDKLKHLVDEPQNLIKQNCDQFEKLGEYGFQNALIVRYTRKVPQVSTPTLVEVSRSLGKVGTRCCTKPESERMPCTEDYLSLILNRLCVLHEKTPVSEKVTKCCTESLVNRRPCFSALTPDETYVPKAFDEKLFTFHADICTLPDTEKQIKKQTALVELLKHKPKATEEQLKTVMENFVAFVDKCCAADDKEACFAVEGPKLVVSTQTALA
# [1] = small-molecule microarray binders of probe aXIP, primary screen, biochemical, NeuroSMM set, 635/667 nm fluorescence (AID 1119); conditions: higher = more signal, called active from +8 up or from −8 down;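 further: probe is the protein aXip251-270 applied at 1 µg/mL to compound-printed slides; binding of probe to printed compounds measured as 667 nm fluorescence plus signal to noise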
# [2] = small-molecule binders of probe aNOTCH3, primary screen, biochemical, small-molecule microarray, 635/667 nm fluorescence (AID 1120); conditions: higher = more signal;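 further: probe is a biotin-tagged antibody raised against NOTCH3 rather than NOTCH3 protein; score merges spot fluorescence near 667 nm with spot signal to noise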
# [3] = small-molecule binders of probe aNOTCH2, primary screen, biochemical, small-molecule microarray, 635/667 nm fluorescence (AID 1121); conditions: higher = more signal;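 further: score merges feature fluorescence read at 667 nm with its signal to noise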
# [4] = target: Carbonic anhydrase 2 (Homo sapiens) (UniProt P00918); test: CAII small-molecule binders, profiling panel, biochemical, small-molecule microarray, Alexa647-labelled CAII (AID 1122); conditions: CAII-A647 binding fluorescence, higher = more signal
# [5] = COS7 lysate on small-molecule microarray, probe aHis, 635 nm (AID 1123); conditions: COS7 cell lysate, fluorescence, higher = more signal;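 further: z-score combines 667nm fluorescence intensity with signal-to-noise per printed compound spot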
# [6] = compound binding in COS7 lysate, probe aLAP1, primary screen, cell lysate, small-molecule microarray (AID 1124); conditions: probe aLAP1, fluorescence, higher = more signal;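 further: lysate comes from COS7 cells expressing LAP1 and is applied at 0.3 µg/mL; score merges spot fluorescence near 667 nm with signal-to-noise over triplicate slides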
# Sam68 (KHDRBS1) = test: Sam68 small-molecule binders, primary screen, biochemical, small-molecule microarray, 635 nm fluorescence (AID 1125); conditions: small-molecule microarray binding, higher = more signal;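 further: score merges 667 nm channel intensity with signal to noise over triplicate slides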
# [7] = tested on: Chordin-like protein 2 (CHRDL2); test: CHRDL2 small-molecule binders, primary screen, biochemical, small-molecule microarray, 635 nm fluorescence (AID 1126); conditions: small-molecule microarray binding, fluorescence 635 nm; higher = more signal;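 further: printed compound slides probed with Chrdl2 protein at 4 µg/mL for 1 h at 4 C; score merges 667 nm emission intensity with signal to noise over three replicate slides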
# [8] = target: Concanavalin-A (Canavalia ensiformis) (UniProt P02866); test: ConA small-molecule binders, primary screen, artefact control for SMM control protein annotation, biochemical, small-molecule microarray, Alexa647 label, 635 nm (AID 1127); conditions: ConA-A647 binding fluorescence, higher = more signal;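 further: z combines 667 nm emission intensity with signal-to-noise across three replicate slides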
# Sequence of Concanavalin-A (Canavalia ensiformis) (P02866 whole entry, looked up): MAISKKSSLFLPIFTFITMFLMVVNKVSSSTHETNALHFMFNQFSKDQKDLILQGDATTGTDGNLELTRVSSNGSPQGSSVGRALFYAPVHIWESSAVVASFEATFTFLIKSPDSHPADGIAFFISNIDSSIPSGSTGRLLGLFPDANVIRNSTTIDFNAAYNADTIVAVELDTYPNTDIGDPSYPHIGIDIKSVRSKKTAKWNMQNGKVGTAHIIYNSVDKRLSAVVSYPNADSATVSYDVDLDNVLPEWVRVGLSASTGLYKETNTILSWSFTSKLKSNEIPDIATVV
Compound,composite z-score (Albumin (Bos taurus)),composite Z-score [1],composite z-score [2],composite z-score [3],composite z-score [4],composite z-score [5],composite z-score [6],composite z-score (Sam68 (KHDRBS1)),composite z-score [7],composite z-score [8]
COc1ccc(NC(=O)O[C@H]2[C@H](OC(=O)Nc3ccccc3)[C@@H](OC(=O)Nc3ccccc3)[C@@H](OC)O[C@@H]2CO)cc1,0.137,-0.275 (inactive),-0.0003,-0.0878,0.761,2.8,0.624,1.29,0.402,1.13
CC1CC/C=C\[C@H]2OC34C=CCN(c5ccc(Cl)cc5)C(=O)[C@H]3N(CCCCCO)C(=O)[C@]4(C)C2C(=O)O1 (stereo not given in full),-1.08,-0.0503 (inactive),-0.288,-0.117,-0.482,-0.779,-0.3,-0.682,-1.67,-1.03
CCCCCCc1nc(-c2cc(C)c(OC)c(C)c2)c(C)c2c1[Si](C(C)C)(C(C)C)OC2,-0.58,0.792 (inactive),-0.165,-0.209,-0.146,0.0188,-0.373,-0.611,0.574,-0.112
COCCCNC(=O)[C@]1(CCS(=O)(=O)c2ccccc2)N=C(c2ccc(OCCCO)cc2)O[C@@H]1c1ccccc1N=[N+]=[N-],1.02,0.778 (inactive),0.486,-0.143,0.569,2.39,0.371,1.31,-0.71,1.18
C=CCC(OC(C)=O)[C@@H]1[C@@H](N(Cc2cccc3ccccc23)C(=O)Cc2ccc(F)cc2)c2cc(OCCCO)ccc2N1C(=O)c1ccc2ccccc2n1 (stereo not given in full),-0.0728,-0.486 (inactive),-0.0125,0.0156,0.409,0.0549,0.398,-0.301,0.192,0.483
COc1ccc([Si](C)(C)[C@@H]2[C@@H](CC(=O)N3Cc4ccccc4C[C@H]3CO)O[C@]3(C(=O)N(Cc4cccc(N5C(=O)c6cccc7cccc5c67)c4)c4ccccc43)[C@H]2C)cc1,-0.566,-0.0894 (inactive),0.143,-0.0928,0.598,1.26,-0.235,0.817,1.27,1.12
CCCCO[C@H]1C[C@H]2C(I)=C[C@@H]1C(=O)[C@]21CO1,-0.369,-0.014 (inactive),-0.0311,-0.25,-0.302,-0.196,-0.287,-0.414,0.377,0.267
C=CCOC(=O)[C@H]1[C@@H]2C(=O)O[C@@H](c3ccccc3)[C@@H](c3ccccc3)N2[C@@H](c2ccc(OCCOC(=O)[C@H]3C[C@H]4C(=O)N[C@@H](CCCCNC(C)=O)C(=O)N4[C@H]3c3ccc(O)cc3)cc2)[C@]12C(=O)Nc1ccccc12,-1.06,1.09 (inactive),0.0076,-0.112,0.634,1.19,-0.549,1.3,0.998,1.16
COC(=O)[C@@]1(Cc2ccc(F)cc2)[C@H]2c3cc(C(=O)N4CCCC4)n(CCN4CNCC4=O)c3C[C@H]2CN1C(=O)c1ccccc1,0.975,-0.476 (inactive),0.323,-0.0345,0.766,3.18,0.197,0.592,-0.834,0.63
O=C1C2C=CC(C(O)c3ccccc3)N(Nc3ccccc3F)C2C(=O)N1c1ccccc1 (stereo not given),0.571,-0.158 (inactive),-0.0879,-0.126,0.811,0.737,0.34,0.246,0.18,0.532
Cn1cccc1C(O)C1C=CC2C(=O)NC(=O)C2N1Nc1ccc(Cl)cc1Cl (stereo not given),1.04,0.589 (inactive),0.569,0.403,0.731,2.79,1.26,1.29,-0.851,1.21
C=C(/C(=C/C[C@H](OC(C)=O)c1ccccc1OCCO)c1cc(C(=O)OC)ccc1OC)C(C)C,0.469,-0.0127 (inactive),-0.0782,-0.173,0.491,1.26,-0.0654,0.527,-0.152,0.548
O=C1NC(=O)C2C1C=CC(C(O)c1ccco1)N2Nc1ccccn1 (stereo not given),-0.176,0.0674 (inactive),-0.133,-0.0567,0.713,0.0264,0.861,0.14,0.146,-0.0501
C=CCNC(=O)[C@@H]1[C@H]2C(=O)O[C@H](c3ccccc3)[C@H](c3ccccc3)N2[C@H](c2ccc(O)cc2)[C@@]12C(=O)N(C(=O)OCCOC)c1ccc(C#CC3(O)CCCCCC3)cc12,-0.632,-0.245 (inactive),-0.416,-0.153,-0.742,-0.642,-0.547,-0.669,-2.57,-0.533
C=C(COC)/C(=C/C[C@H](OC(C)=O)c1ccc(OCCO)cc1)c1cc(C(=O)OC)ccc1OC,-0.115,0.835 (inactive),0.0642,-0.107,0.622,0.685,-0.0565,1.07,0.501,0.519
C=CCNC(=O)[C@H]1[C@@H]2C(=O)O[C@@H](c3ccccc3)[C@@H](c3ccccc3)N2[C@@H](c2ccc(O)cc2)[C@]12C(=O)Nc1ccc(C#CC3(O)CCCCCC3)cc12,0.201,-0.005 (inactive),0.0961,-0.0695,0.714,2.11,0.355,1.1,0.215,0.556
Cc1ccc(S[C@]2(C(=O)O)CC(=O)N(C3Cc4ccccc4C3)[C@@H]2c2ccc(CO)cc2)cc1,0.0322,0.736 (inactive),-0.102,-0.057,0.727,2.65,0.826,0.667,-1.8,-0.458
CN(C)C(=O)C1N=C(c2ccc(OCCCO)cc2)N(c2ccccc2)O1 (stereo not given),0.0877,0.794 (inactive),0.147,0.0674,0.846,1.15,0.502,1.32,0.267,0.988
COc1ccc(NC(=O)O[C@H]2[C@H](OC(=O)Nc3ccccc3)[C@H](OC(=O)Nc3ccccc3)[C@@H](OC)O[C@@H]2CO)cc1,0.693,1.58 (inactive),0.861,0.28,0.703,2.87,0.197,1.31,0.181,0.946
O=C1O[C@@H](c2ccccc2)[C@@H](c2ccccc2)N2[C@@H](c3ccc(OCCO)cc3)[C@]3(C(=O)Nc4ccccc43)[C@@H](C(=O)O)[C@H]12,-0.0883,-0.24 (inactive),1.09,0.464,0.745,1.03,0.741,0.428,-0.12,0.539
Cc1ccc(S[C@]2(C(=O)O)CC(=O)N(Cc3ccccc3Cl)[C@@H]2c2ccc(CO)cc2I)cc1,0.0877,-0.648 (inactive),-0.515,-0.269,0.31,0.546,-0.635,0.409,-0.0996,-0.1
C[N+](C)(C)CCCCCCNC(=O)[C@H]1C[C@H]2C(=O)NCC(=O)N2[C@H]1c1ccc(O)cc1,-0.0386,1.17 (inactive),-0.114,-0.149,0.422,1.21,0.255,1.12,0.856,0.758

# Source: PubChem BioAssay
